Records with an inconclusive call do not appear. Where a call stands in place of a potency, no number is given. Activity calls are given as the source filed them. Calls come from the whole dose curve; as a rule, active = well fitted curve in the direction sought with a large enough effect; inconclusive = small, poorly fitted or top-dose-only effect, or another doubt; inactive = no such curve, though single readings can be large; an effect the other way counts as inactive or inconclusive.
How the values were obtained:
[1] = qHTS of pediatric cancer cell lines to identify multiple opportunities for drug repurposing: Confirmatory screen for Rh18 cells (AID 1347125); note: nearly all actives have a fitted effect of over 55% in size; note: potency is the fitted concentration of half-maximal effect
Text: (§1) Drug repurposing or repositioning has been offered as a strategy for drug development in oncology programs. This approach has special potential for childhood cancers and other rare or orphan diseases, where the expected return on new drug development has been a disincentive to pharmaceuticals.
(§2) In this project we exploit the poly-pharmacology of drugs to discover new indications via phenotypic screening of a panel of 19 well-characterized cell lines derived from solid tumors seen in children and adolescents. The goal is to identify approved drugs with previously unrecognized anticancer properties that has the potential to reveal new mechanisms and biological processes involved in carcinogenesis or drug resistance. We employed a titration-based paradigm (quantitative high-throughput screening or qHTS), where all compounds were tested at multiple concentrations for their effect on cell viability. Concentration-response curves (CRCs) were derived directly from the primary screen, and both potency and efficacy values were used to identify compounds with robust bioactivity profiles. We screened the NIH Chemical Genomics Center (NCGC) Pharmaceutical Collection (NPC) and Mechanism Interrogation Plate (MIPE) small molecule collections of approved and investigational compounds against these cell lines; and measured metabolically active cells after 48 hours of compound treatment as a proxy for cell viability.
(§3) Assay Submitter: Nathalia J. Martinez, National Center for Advancing Translational Sciences, National Institutes of Health, Rockville, MD, USA; email: natalia.martinez@nih.gov
(§4) [1] Shen, M et al. Quantitative high-throughput phenotypic screening of pediatric cancer cell lines identifies multiple opportunities for drug repurposing. Oncotarget 2017 Dec 19;9(4):4758-4772. PMID 29435139.
(§5) The cells were obtained from University of North Carolina (UNC), Pediatric Preclinical Testing Program (PPT), and Coriell Institute (CI).
(§6) qHTS cell viability assay:
(§7) Cells were assayed in growth media at a density of 500-1,000 cells/well. Five microliters of cells were dispensed into 1,536-well, white, solid-bottom, TC-treated plates (Greiner Bio One) using a multidrop dispenser and incubated at 37 degrees C, 5% CO2, under a humidified atmosphere for 5 hours. Twenty-three nanoliters of compounds and controls (neutral control DMSO or positive control bortezomib at final concentration of 2.3 µM) were subsequently transferred by Kalypsys pintool. For primary screens, the MIPE collection was tested at 11-point dilutions (final concentrations range from 0.78 nM to 46 µM) and the NPC collection at 8-point dilutions (final concentrations range from 0.59 nM to 46 µM). Compounds tested in follow-up screens were assayed at 11-point dilutions. Cells were incubated for 48 hours, followed by addition of 3 µL of CellTiter-Glo (Promega). After a 15 min incubation at room temperature, samples were analyzed for luminescence intensity using a ViewLux High-throughput CCD imager equipped with clear filters.

[2] = qHTS of pediatric cancer cell lines to identify multiple opportunities for drug repurposing: Confirmatory screen for Saos-2 cells (AID 1347127); note: nearly all actives have a fitted effect of over 60% in size; note: potency is the fitted concentration of half-maximal effect
Method in brief: (§8)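 Cells (500-1,000/well) rested 5 h, then received compounds for 48 h; metabolically active cells were measured by CellTiter-Glo luminescence. Final concentrations spanned up to 46 µM (MIPE, 11-point) or 0.59 nM-46 µM (NPC, 8-point) in primary screens, 11-point in follow-ups.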

[3] = qHTS of pediatric cancer cell lines to identify multiple opportunities for drug repurposing: Confirmatory screen for SK-N-SH cells (AID 1347129);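 note: cells exposed to compound for 48 h before viability read; nearly all actives have a fitted effect of over 60% in size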; note: potency is the fitted concentration of half-maximal effect
Text: as §1, §2, §3, §4, §5, §6, §7

[4] = biological target: N-terminal Xaa-Pro-Lys N-methyltransferase 1 (Homo sapiens) (UniProt Q9BV86); assay: qHTS Assay for Inhibitors of N-terminal methyltransferase 1 (NTMT1): LOPAC validation of the NTMT1 SAHH-coupled ThioGlo3 Assay (AID 1347143);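 note: SAH from peptide methylation measured as thiol fluorescence via SAHH coupling and ThioGlo3; nearly all actives have a fitted effect of over 70% in size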
N-terminal Xaa-Pro-Lys N-methyltransferase 1 (Homo sapiens), sequence (Q9BV86 whole entry, looked up): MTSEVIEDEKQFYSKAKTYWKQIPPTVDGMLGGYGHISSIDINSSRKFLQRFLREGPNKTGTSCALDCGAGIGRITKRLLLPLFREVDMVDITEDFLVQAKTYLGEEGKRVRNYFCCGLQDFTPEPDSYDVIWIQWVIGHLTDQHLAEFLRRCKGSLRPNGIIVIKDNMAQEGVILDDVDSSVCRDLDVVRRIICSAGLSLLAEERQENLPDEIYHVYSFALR
Method in brief: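 Inhibition of NTMT1 methylation of peptide SPKRIA is followed by converting SAH with SAHH and labelling the released thiol with ThioGlo3. Plates are read at 340/450nm before and 30 min after reagent addition, both at room temperature.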

[5] = system: Zika virus NS2B-NS3 protease (unlinked); assay: Optimization of GU AMC qHTS for Zika virus inhibitors: Unlinked NS2B-NS3 protease assay (AID 1347151); note: series mostly up to about 52 µM; nearly all actives have a fitted effect of over 80% in size
Method in brief: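 In this qHTS, compounds acted on 25 nM unlinked Zika NS2B–NS3 in pH 8.0 Tris/Tween buffer. Cleavage of an AMC peptide ran 15 min at room temperature, to about 20% conversion.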

[6] = qHTS of pediatric cancer cell lines to identify multiple opportunities for drug repurposing: Confirmatory screen for RD cells (AID 1347124);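 note: cells exposed to compound for 48 h before viability readout; nearly all actives have a fitted effect of over 65% in size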
Method in brief: as §8

[7] = qHTS of pediatric cancer cell lines to identify multiple opportunities for drug repurposing: Confirmatory screen for Rh30 cells (AID 1347126); note: nearly all actives have a fitted effect of over 55% in size; note: potency is the fitted concentration of half-maximal effect
Text: as §1, §2, §3, §4, §5, §6, §7

[8] = qHTS of pediatric cancer cell lines to identify multiple opportunities for drug repurposing: Confirmatory screen for OHS-50 cells (AID 1347128);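 note: compound exposure lasted 48 h at 37 degrees C; nearly all actives have a fitted effect of over 55% in size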; note: potency is the fitted concentration of half-maximal effect
Method in brief: as §8

[9] = system: Zika virus NS2B-NS3 protease (linked construct); assay: Confirmatory screen NINDS AMC qHTS for Zika virus inhibitors (AID 1347152); conditions: Purified linked NS2B-NS3, AMC substrate fluorescence; note: potency is the fitted concentration of half-maximal effect; nearly all actives have a fitted effect of over 70% in size
Method in brief: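 Concentration-response confirmation used the NINDS linked protease (NS2B hydrophilic domain joined to NS3 protease domain), 1 nM, with a 15-min compound preincubation. Substrate, Nle-KRR-AMC at 10 microM, was read by UV fluorescence before and after 15 min.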

[10] = biological target: Furin (Homo sapiens) (UniProt P09958); assay: Furin counterscreen qHTS for Zika virus inhibitors (AID 1347149); note: nearly all actives have a fitted effect of over 70% in size; note: potency is the fitted concentration of half-maximal effect
Furin (Homo sapiens), sequence (P09958 whole entry, looked up): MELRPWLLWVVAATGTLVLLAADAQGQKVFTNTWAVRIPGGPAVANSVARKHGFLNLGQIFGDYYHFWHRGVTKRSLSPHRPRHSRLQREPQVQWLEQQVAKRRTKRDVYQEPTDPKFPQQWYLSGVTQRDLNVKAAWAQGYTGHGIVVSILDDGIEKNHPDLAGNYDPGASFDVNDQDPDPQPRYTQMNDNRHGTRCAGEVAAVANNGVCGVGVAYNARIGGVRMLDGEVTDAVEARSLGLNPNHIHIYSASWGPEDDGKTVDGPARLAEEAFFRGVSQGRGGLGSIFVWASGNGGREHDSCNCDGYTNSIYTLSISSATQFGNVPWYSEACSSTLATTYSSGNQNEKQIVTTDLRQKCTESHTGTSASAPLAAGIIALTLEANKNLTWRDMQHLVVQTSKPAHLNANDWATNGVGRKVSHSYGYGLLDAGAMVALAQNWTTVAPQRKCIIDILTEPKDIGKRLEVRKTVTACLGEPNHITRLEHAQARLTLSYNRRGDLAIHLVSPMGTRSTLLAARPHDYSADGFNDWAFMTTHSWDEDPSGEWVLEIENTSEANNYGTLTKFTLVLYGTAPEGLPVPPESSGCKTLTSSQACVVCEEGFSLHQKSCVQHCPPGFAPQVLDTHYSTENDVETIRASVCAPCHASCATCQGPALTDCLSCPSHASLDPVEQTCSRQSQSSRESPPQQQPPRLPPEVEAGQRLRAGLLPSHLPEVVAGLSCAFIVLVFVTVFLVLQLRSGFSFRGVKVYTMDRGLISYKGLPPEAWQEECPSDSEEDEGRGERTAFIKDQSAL
Text: Avindra Nath, Ph.D., National Institute of Neurological Disorders and Stroke (NINDS), Bethesda, MD
Radhakrishnan Padmanabhan, Ph.D., Georgetown University (GU), Washington D.C.
Zika Virus causes congenital defects, including microcephaly and is associated with Guillain-Barre syndrome, eningoencephalitis and myelitis in infected adult. […] Using a target-based approach, we hope to establish a screening paradigm to uncover novel, cell-active NS2B-NS3 protease (Zika Virus) specific inhibitors from NCATS' collection of small molecules using qHTS.
Four assay panel was created to identify potential Zika Virus inhibitors. Namely, (1) GU unlinked NS2B-NS3 AMC tagged protease qHTS, (2) GU unlinked NS2B-NS3 Rhodamine tagged protease qHTS, (3) NINDS linked NS2B-NS3 AMC tagged protease qHTS, (4) NINDS linked NS2B-NS3 Rhodamine tagged protease qHTS. Active compounds were re-acquired and re-screened to confirm inhibition. Inhibitors were further screened against various confirmatory and counterscreens in dose response format.
Early Translation Branch (ETB)
National Center for Advancing Translational Sciences (NCATS), Rockville, MD
National Institute of Health (NIH), Bethesda, Maryland
1536-well Furin BOC-RVRR-AMC Protocol:
Human recombinant Furin Serine Protease was purchased from Peprotech (catalog #450-47; full length; Rocky Hill, NJ). Briefly, 3 microL of enzyme (final concentrations of 5 nM), in assay buffer (100 mM HEPES pH 7.0, 1 mM CaCl2 with 0.01% Triton X-100) were dispensed into a 1,536-well solid-bottom black plate (Greiner Bio One, Monroe, NC). […] Plates were then read immediately on a ViewLux High-throughput CCD imager (PerkinElmer, Waltham, MA) equipped with standard UV fluorescence optics (340(30) nm excitation, 450(20) nm emission), then incubated (37C, protected from light) for 15 or 30 minutes (~9% conversion). The change in fluorescence intensity over the 15-minute reaction period was normalized against no-inhibitor and no-enzyme controls and the resulting percent inhibition data were fitted to a 4-parameter Hill equation. […]

CC(NC(C)(C)C)C(=O)c1cccc(Cl)c1 (stereo not drawn)
Potency [1]: inactive | Potency [2]: 18.5 µM (active) | Potency [3]: inactive | outcome [4]: inactive | outcome [5]: inactive

CCC1(c2ccc(N)cc2)CCC(=O)NC1=O (stereo not drawn)
outcome [4]: inactive | outcome [5]: inactive

CCCN(CCC)C(=O)Cc1c(-c2ccc(Cl)cc2)nc2ccc(Cl)cn12
outcome [6]: inactive | Potency [1]: inactive | Potency [7]: 7.37 µM (active) | Potency [2]: inactive | Potency [8]: inactive | Potency [3]: inactive

COc1ccc2c(c1OC)C(=O)O[C@H]2[C@@H]1c2cc3c(cc2CCN1C)OCO3
outcome [4]: inactive

O=C(N/N=C/c1ccc([N+](=O)[O-])o1)c1cc([N+](=O)[O-])cc([N+](=O)[O-])c1O
outcome [6]: inactive | Potency [1]: inactive | Potency [7]: inactive | Potency [2]: inactive | Potency [8]: inactive | Potency [3]: inactive

O=c1[nH]oc2c1CCNC2
outcome [4]: inactive | outcome [5]: inactive

O=C(O)CCCc1ccc(N(CCCl)CCCl)cc1
outcome [6]: inactive | Potency [1]: inactive | Potency [7]: inactive | Potency [8]: inactive | Potency [3]: inactive

C[C@]12CC[C@@H]3c4ccc(OC(=O)N(CCCl)CCCl)cc4CC[C@H]3[C@@H]1CC[C@@H]2O
Potency [9]: 21.5 µM (active)

O=P1(N(CCCl)CCCl)NCCCO1 (stereo not drawn)
outcome [6]: inactive | Potency [1]: inactive | Potency [7]: inactive | Potency [2]: inactive | Potency [8]: inactive | Potency [3]: inactive | outcome [5]: inactive

COc1cccc2c1C(=O)c1c(O)c3c(c(O)c1C2=O)C[C@@](O)(C(=O)CO)CC3OC1CC(N2CCOC(OC)C2)C(O)C(C)O1 (stereo partly drawn)
Potency [1]: 0.0522 µM (active) | Potency [7]: 0.0465 µM (active) | Potency [8]: 0.0233 µM (active) | Potency [3]: 0.0235 µM (active)

Cc1ncsc1CCCl
outcome [5]: inactive

CCOP(=S)(OCC)Oc1ccc2c(C)c(Cl)c(=O)oc2c1
outcome [6]: inactive | Potency [1]: inactive | Potency [7]: inactive | Potency [2]: inactive | Potency [8]: inactive | Potency [3]: inactive

CCCCCN(C)CCC(O)(P(=O)(O)O)P(=O)(O)O
outcome [4]: inactive | outcome [5]: inactive

CC(C)N(CCC(C(N)=O)(c1ccccc1)c1ccccn1)C(C)C (stereo not drawn)
outcome [4]: inactive | outcome [5]: inactive

O=C1OC(c2ccc(O)c(S(=O)(=O)O)c2)(c2ccc(O)c(S(=O)(=O)O)c2)c2c(Br)c(Br)c(Br)c(Br)c21
Potency [10]: inactive

C=C(C)[C@H]1CN[C@H](C(=O)O)[C@H]1CC(=O)O
outcome [4]: inactive | outcome [5]: inactive

CN1C(=O)CCS(=O)(=O)C1c1ccc(Cl)cc1 (stereo not drawn)
outcome [4]: inactive | outcome [5]: inactive

O=c1oc2ccccc2c(O)c1Cc1c(O)c2ccccc2oc1=O
Potency [10]: inactive

CC(C)c1cccc(C(C)C)c1O
outcome [4]: inactive | outcome [5]: inactive

O=c1c(C2CC(c3ccc(-c4ccc(Br)cc4)cc3)Cc3ccccc32)c(O)sc2ccccc12 (stereo not drawn)
Potency [9]: 19.2 µM (active)

O=C(Nc1ccc(Br)cc1)c1cc(Br)cc(Br)c1O
Potency [10]: 27.1 µM (active) | Potency [9]: 19.2 µM (active)

NCCc1ccc(O)cc1
outcome [4]: inactive | outcome [5]: inactive

O=C(CCCN1CCC2(CC1)C(=O)NCN2c1ccccc1)c1ccc(F)cc1
outcome [4]: inactive

CC(C)(C)NCC(O)c1ccccc1Cl (stereo not drawn)
outcome [4]: inactive | outcome [5]: inactive

C[C@](O)(CS(=O)(=O)c1ccc(F)cc1)C(=O)Nc1ccc(C#N)c(C(F)(F)F)c1
outcome [6]: inactive | Potency [1]: inactive | Potency [7]: inactive | Potency [2]: inactive | Potency [8]: inactive | Potency [3]: inactive

C[C@]12CCC(=O)C=C1CC[C@@H]1[C@@H]2CC[C@@]2(C)[C@H]1CC[C@]2(C)O
outcome [6]: inactive | Potency [1]: inactive | Potency [7]: inactive | Potency [2]: inactive | Potency [8]: inactive | Potency [3]: inactive

— PubChem BioAssay (NCATS)
